Assay results: PubChem BioAssay AID2716 (Broad Institute, 2010)
Out of some 320,000 compounds screened, about 3,300 (1%) were called active. Shown is part of a subset that was picked to be rich in actives. A number with no mark means an inactive call.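 How the source made its calls: active means every valid replicate shows activation above 250% relative to neutral control wells; inactive means the rest, any valid replicate at or below 250%.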

assay: restored growth of temperature-sensitive Mot1-301 yeast – S. cerevisiae, ATP luminescence, 38.5C, SUMOylation pathway inhibitor project, primary screen (AID 2716);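 further: OY570 slx delta 5 strain wells were the positive control but not used for scaling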; conditions: S. cerevisiae Mot1-301 growth rescue, at 18.8 µM, stronger effect = higher value, percent above DMSO median, 100 means doubled

Going from `CC(C)n1c(NCc2c[nH]c3ccccc23)nc2ccccc21` to `Cn1c(NC(=O)c2ccccc2)nc2ccccc21`, the growth rescue falls from 5.8% to 4%.

Compared with `CCN1CCN(c2sc(S(C)(=O)=O)nc2S(=O)(=O)c2ccc(Cl)cc2)CC1`, `CCN1CCN(C(=O)N(Cc2ccc(Cl)cc2)S(=O)(=O)c2ccc(C)cc2)CC1` is lower in growth rescue: 2.93% for the first, 2.05% for the second.

Compared with `C/C(=N\NC(=O)C1(C)CC1(Br)Br)c1ccc(C)cc1C` (configuration not stated), `COc1ccc(CCNC(=O)Cc2ccc(C)cc2)cc1OC` is higher in growth rescue: 8.98% for the first, 102% for the second.

Going from `CCCCc1nccn1CCn1ccnc1CCCC` to `Cc1nccn1CCC1CCCCN1C(=O)CCc1nnc(-c2ccsc2)o1` (configuration not stated), the growth rescue falls from 1.48% to -11.6%.

Compared with `COc1ccc(CCNC(=O)CC2SC(=Nc3cc(C)cc(C)c3)NC2=O)cc1OC` (configuration not stated), `COc1cc(OC)c(C(=O)NCc2ccc3c(c2)OCO3)cc1OC` is lower in growth rescue: 308% for the first, 1.21% for the second.

Going from `COc1cccc(N(CC(=O)NCc2ccccc2)C(=O)CCC(=O)Nc2nccs2)c1` to `COc1cccc(CNC(=O)CCCC(=O)Nc2cccc([N+](=O)[O-])c2)c1`, the growth rescue falls from -6.15% to -7.72%.

First: COC(=O)C1CCN(CC(N)=O)CC1
Second: Cc1ccc(CNC(=O)COC(=O)C2CCC2)cc1
The growth rescue of the first is higher: -5.03% for the first, -6.16% for the second.

First: COc1ccc(C(=O)COC(=O)Cn2cnc3c2c(=O)n(C)c(=O)n3C)c(OC)c1
Second: CC1CCCN(Cc2nc3c(c(=O)n(C)c(=O)n3C)n2CC(=O)c2ccccc2)C1 (configuration not stated)
The growth rescue of the first is lower: -7.8% for the first, -2.98% for the second.

Going from `O=C(Nn1cnnc1)c1cc(Cl)ccc1Cl` to `O=C(CSc1nnc(-c2ccncc2)o1)Nc1cccc(Cl)c1`, the growth rescue falls from 4.55% to -11.5%.

Going from `CN1CCN(S(=O)(=O)c2cccc(C(=O)Nc3cccc(S(N)(=O)=O)c3)c2)CC1` to `Cc1nc2ccc(NC(=O)c3cccc(S(=O)(=O)N4CCOCC4)c3)cc2s1`, the growth rescue falls from -8.57% to -14.6%.

First: COC(=O)CCCC1=CC2=CC(=O)C(C)(OC(=O)c3cccs3)C(=O)C2=CN1CC1CC1 (configuration not stated)
Second: COC(=O)CCCC1=CC2=CC(=O)C(C)(OC(=O)c3cccs3)C(=O)C2=CN1CC(C)C (configuration not stated)
The growth rescue of the first is higher: 414% for the first, 13.6% for the second.

First: CCCCN(C1CCS(=O)(=O)C1)S(=O)(=O)c1ccc(C(C)C)cc1 (configuration not stated)
Second: CCCCN(C(=O)COc1ccc(NC(C)=O)cc1)C1CCS(=O)(=O)C1 (configuration not stated)
The growth rescue of the first is higher: 1.38% for the first, 0.599% for the second.

Going from `CC(=O)c1ccc(S(=O)(=O)N2CCC(Oc3ccc(-n4cnnn4)cc3)CC2)cc1` to `CC1CCN(S(=O)(=O)c2ccc3[nH]c(=O)ccc3c2)CC1`, the growth rescue rises from -5.14% to 14.3%.

Compared with `Cc1cccc(C)c1NC(=O)CN(C)C(=O)CCC(=O)c1ccccc1`, `Cc1cccc(C)c1NC(=O)C(c1ccccc1)N1CC(=O)Nc2ccccc21` (configuration not stated) is higher in growth rescue: -17.7% for the first, 8.11% for the second.

Compared with `CN(C)CCCN(Cc1cc2cc3c(cc2[nH]c1=O)OCCO3)C(=O)NC1CCCCC1`, `C[C@H](CO)N1C[C@H](C)[C@@H](CN(C)C(=O)NC2CCCCC2)Oc2ccc(NC(=O)c3ccncc3)cc2C1=O` is lower in growth rescue: 4.3% for the first, -1.03% for the second.

Compared with `COc1ccc(NS(=O)(=O)c2ccc(C(=O)Nc3c(C)n(C)n(-c4ccccc4)c3=O)cc2)cc1`, `COc1ccc(N(CCC(=O)NCCc2ccccc2)S(=O)(=O)c2ccc(C)cc2C)cc1` is lower in growth rescue: -8.97% for the first, -11.2% for the second.

First: Cc1cccn2c(=O)c3cc(C(=O)NCCN4CCOCC4)c(=N)n(Cc4cccnc4)c3nc12
Second: Cc1cccn2c(=O)c3cc(C(=O)NCC4CCCO4)c(=N)n(Cc4ccc(F)cc4)c3nc12 (configuration not stated)
The growth rescue of the first is lower: -5.56% for the first, -5.43% for the second.

Going from `O=C(NC1CCN(C(=S)NCc2ccco2)CC1)c1ccc(F)cc1` to `O=C(CCNC(=O)c1ccc(Cl)cc1)NC1CCCc2ccccc21` (configuration not stated), the growth rescue rises from -3% to 118%.

Going from `Cc1cc(NC(=O)CSCC(=O)NC(C)c2ccccc2)no1` (configuration not stated) to `Cc1ccccc1-c1nc(CS(=O)(=O)CC(=O)NC(C)c2ccccc2)c(C)o1` (configuration not stated), the growth rescue rises from 4.77% to 5.04%.

Going from `N#Cc1ccc(S(=O)(=O)NCC(=O)OCC(=O)NCCc2ccccc2)cc1` to `CCOc1ccc(N(CC(=O)NCCOc2ccccc2OC)S(=O)(=O)c2ccccc2)cc1`, the growth rescue rises from 0.284% to 0.484%.

Compared with `COc1ccc(S(=O)(=O)NC(C)C(=O)Nc2cccc([N+](=O)[O-])c2)cc1` (configuration not stated), `CCc1cccc(NC(=O)C2CCCN(S(=O)(=O)c3ccc4[nH]c(=O)ccc4c3)C2)c1` (configuration not stated) is higher in growth rescue: -16.6% for the first, -9.11% for the second.

First: CCOC(=O)C1CCCN(C(=O)c2ccc(C)c(S(=O)(=O)N3CCCCC3)c2)C1 (configuration not stated)
Second: N#CCCN1CCN(S(=O)(=O)c2ccc(S(=O)(=O)NC3CCCCC3)cc2)CC1
The growth rescue of the first is lower: -5.7% for the first, 111% for the second.

Going from `CCOc1ccc2nc(N(CCCN(C)C)C(=O)c3ccc(C(=O)c4ccccc4)cc3)sc2c1` to `CCOc1ccc2nc(N(CCN(C)C)C(=O)c3ccc4ccccc4c3)sc2c1`, the growth rescue rises from 1.2% to 74.9%.

Going from `Cc1ccccc1-c1nc(CS(=O)(=O)CC(=O)N2CCc3ccccc3C2)c(C)o1` to `CC1Cc2ccccc2N1C(=O)CSc1nnc(-c2ccc(S(=O)(=O)N3CCCC3)cc2)n1C` (configuration not stated), the growth rescue falls from -11.2% to -12%.

Going from `N#CCc1ccc(OC(=O)c2cccnc2)cc1` to `O=C(Oc1ccc(Br)cc1)c1cccnc1`, the growth rescue falls from 9.1% to 1.84%.

First: CCOC(=O)c1ccc(N2C(=O)CC(N(C)Cc3ccccc3)C2=O)cc1 (configuration not stated)
Second: CCCCOC(=O)c1ccc(N2C(=O)CC(N3CCN(C/C=C/c4ccccc4)CC3)C2=O)cc1 (configuration not stated)
The growth rescue of the first is higher: 94.8% for the first, -18% for the second.

First: CC(C)C(NC(=O)c1c(F)cccc1F)C(=O)NNC(=O)c1ccccc1 (configuration not stated)
Second: CC(C)CCNC(=O)c1cccnc1Sc1ccccc1
The growth rescue of the first is lower: -1.01% for the first, 2.14% for the second.

Going from `Cc1ccc(C)c(S(=O)(=O)Nc2cccc(-n3cnnn3)c2)c1` to `Cc1ccc(S(=O)(=O)n2cnc3ccccc32)c(C)c1`, the growth rescue falls from -7.94% to -12.4%.

Compared with `Cc1nc(-c2nnc(SCC(=O)Nc3cc(C(F)(F)F)cc(C(F)(F)F)c3)n2C)cs1`, `O=C(O)CSC(NC(=O)c1cccnc1)(C(F)(F)F)C(F)(F)F` is lower in growth rescue: 16.5% for the first, -13.2% for the second.

Compared with `COc1cccc(CNCc2ccc3c(c2)OCO3)c1`, `COc1ccc(S(=O)(=O)n2cnc3ccccc32)c(C)c1` is higher in growth rescue: -12.1% for the first, -3.94% for the second.

First: COc1ccc(-c2c(C#Cc3ccsc3)c3cc(-c4ccc(CN5CCOCC5)cc4)ccc3n2C)cc1
Second: Cc1cccc(C(=O)Nc2ccccc2N2CCN(c3ccc(F)cc3)CC2)c1
The growth rescue of the first is lower: -20.4% for the first, 0.874% for the second.

Going from `COCCn1c(CN2CCC(Cc3ccccc3)CC2)nc2c1c(=O)n(C)c(=O)n2C` to `O=C(Nc1ccccc1N1CCCC1)c1ccc2ccccc2c1`, the growth rescue falls from -13.7% to -24.5%.

Compared with `Cc1ccc(NC(=O)CCNC(=O)c2ccc([N+](=O)[O-])cc2)cc1S(=O)(=O)N1CCOCC1`, `CC(=O)c1ccc(NC(=O)c2ccc(-n3cncn3)c([N+](=O)[O-])c2)cc1` is higher in growth rescue: -3.52% for the first, 62.2% for the second.

First: Cc1cc(C)cc(Oc2c(C(F)(F)F)oc3cc(OCC(=O)O)ccc3c2=O)c1
Second: CCc1cc2c(=O)c(-c3ccon3)c(N)oc2cc1OC
The growth rescue of the first is higher: -7.69% for the first, -11.8% for the second.

First: CCSC(C)CC1C/C(=N/O)c2c(C)noc2C1 (configuration not stated)
Second: CCOC(=O)C1=C(C)NC(C)=C(C(=O)OCC)C1C1=COCCO1
The growth rescue of the first is higher: 5.53% for the first, -16.1% for the second.

Compared with `CN(c1ccccc1)S(=O)(=O)c1ccc(C(=O)N2CCN(c3ccccc3Cl)CC2)cc1`, `NC1=C([N+](=O)[O-])C(c2ccccc2)C2=C(CCCC2=O)O1` (configuration not stated) is lower in growth rescue: 19.5% for the first, -9.51% for the second.

Compared with `CCCc1[nH]nc2c1C(C1CC=CCC1)C(C#N)=C(N)O2` (configuration not stated), `O=C1CCCN2N=C(SCC(=O)Nc3ccc(Br)cc3)SC2=N1` is lower in growth rescue: 4.92% for the first, -5.37% for the second.

In the case of `Cc1ccc(O)c(CNc2nc3ccccc3n2C)c1`, the growth rescue is reported as 913% (active).
For `CCCN=C1NC(=O)C(CC(=O)NCCc2ccc(OC)c(OC)c2)S1` (configuration not stated), the growth rescue was 536% (active).
With `CCCCC1=CC2=CC(=O)C(C)(OC(=O)CC)C(=O)C2=CN1CCCOC(C)C` (configuration not stated) the growth rescue was 499% (active).
In the case of `Cc1cccc(C)c1NC(=O)C(Cl)C(=O)c1ccccc1` (configuration not stated), the growth rescue is reported as 474% (active).
With `CCn1c(=N)c(C(=O)NCCCOC)cc2c(=O)n3cccc(C)c3nc21` the growth rescue was 327% (active).
With `Cc1cccc(-[n+]2c(-c3cccc(Br)c3)[nH]c3nc4ccccc4nc32)c1` the growth rescue was 655% (active).
In the case of `COC(=O)/C=C\C(=O)Nc1cccc([N+](=O)[O-])c1`, the growth rescue is reported as 362% (active).
With `CCCC(=O)N(CCN1CCOCC1)c1nc2ccc(OCC)cc2s1` the growth rescue was 371% (active).
In the case of `COC(=O)c1cc2occc2n1Cc1nc(-c2ccccc2C)oc1C`, the growth rescue is reported as 611% (active).
For `CCCCCCOc1ccc(OC(=O)c2cccnc2)cc1`, the growth rescue was 329% (active).
In the case of `Cc1cc(C)cc(NC(=O)C2CCCN(S(=O)(=O)c3ccc4[nH]c(=O)ccc4c3)C2)c1` (configuration not stated), the growth rescue is reported as 2800% (active).
With `CCCCCCC(=O)N(O)C1CC(=O)N(c2ccccc2)C1=O` (configuration not stated) the growth rescue was 321% (active).
With `COc1cc(CNCc2ccc3c(c2)OCO3)c([N+](=O)[O-])cc1OC` the growth rescue was 1080% (active).
With `CC1CCN(Cc2nc3c(c(=O)n(C)c(=O)n3C)n2CCc2ccccc2)CC1` the growth rescue was 768% (active).
With `CCc1cc2c(=O)c(-c3ccc(F)cc3)c(C(F)(F)F)oc2cc1OCC(=O)O` the growth rescue was 807% (active).
For `Cc1ccc(C)c(S(=O)(=O)n2cnc3ccccc32)c1`, the growth rescue was 439% (active).
For `N#CC1=C(N)OC2=C(C(=O)CCC2)C1C1CC=CCC1` (configuration not stated), the growth rescue was 435% (active).
For `O=C(Nc1ccccc1N1CCN(c2ccccc2)CC1)c1cccc(F)c1`, the growth rescue was 516% (active).
